Experiment [1] in a line: NCI Yeast Anticancer Drug Screen. Data for the rad50 strain (AID 155).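 Further: 0% = growth of vehicle-only cultures of the same strain.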 To be noted: S. cerevisiae rad50 strain growth inhibition, stronger effect = higher value; at 50.0 µM unless noted. Summed up: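 Inhibition values express reduced yeast growth in compound-treated cultures relative to vehicle-treated controls.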
Experiment [2] is described as follows: NCI Yeast Anticancer Drug Screen. Data for the mec2-1 strain (AID 157). To be noted: S. cerevisiae mec2-1 strain, stronger effect = higher value; at 50.0 µM unless noted. Put shortly:
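Strain: mec2-1 (DNA repair/cell cycle alteration). Compound exposure, then growth measured; inhibition expressed relative to vehicle.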

A short description of experiment [3]: NCI Yeast Anticancer Drug Screen. Data for the sgs1 mgt1 strain (AID 161).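 Further: 0% = growth of cultures given vehicle only.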 To be noted: S. cerevisiae sgs1 mgt1 strain, stronger effect = higher value; at 50.0 µM unless noted. Put shortly: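 Mutant yeast exposed to compound; growth scored against vehicle-only wells.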
Experiment [4] can be described thus: NCI Yeast Anticancer Drug Screen. Data for the cln2 rad14 strain (AID 165).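 Further: 0% = growth equal to vehicle treated cultures.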 The note with it: S. cerevisiae cln2 rad14 strain, stronger effect = higher value; at 50.0 µM unless noted. Put shortly: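 Compounds are applied to the cln2 rad14 yeast strain, and growth is then compared with that of vehicle-treated cultures to give inhibition.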
A short description of experiment [5]: NCI Yeast Anticancer Drug Screen. Data for the bub3 strain (AID 167). To be noted: S. cerevisiae bub3 mutant strain, stronger effect = higher value; at 50.0 µM unless noted. Put shortly:
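Steps: expose the mutant yeast strain to compound; grow alongside vehicle-treated cultures; measure growth; express inhibition against the vehicle cultures.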

The nature of experiment [6]: NCI Yeast Anticancer Drug Screen. Data for the mlh1 rad18 strain (AID 175). The note with it: S. cerevisiae mlh1 rad18 strain growth inhibition, stronger effect = higher value; at 50.0 µM unless noted. Put shortly:
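Read-out is yeast growth inhibition, calculated against vehicle-only controls. The compound was applied to a strain engineered with DNA damage repair alterations.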

We go through 21 molecules from PubChem BioAssay (NCI).

Where “and” joins values, the source holds several entries; their conditions need not be identical. Identical values can stand only once. The panel holds about 79,000 compounds, 15% with a hit somewhere; the sample as a whole holds those more often. Unmarked numbers belong to inactive results. Calls of active or inactive are those of the source. No stated cut-off is given here; in the data, active means growth inhibition above about 70%; inactive means the rest.

With `Cc1c([N+](=O)[O-])cc(C(C)(C)C)c(OC(=O)c2ccccc2)c1[N+](=O)[O-]`, the growth inhibition in experiment [1] is 41.5%; in experiment [2], 24.7%; in experiment [3], 41%; in experiment [4], 16.3%; in experiment [5] it was 25.4%; in experiment [6], 20.4%.
On to `CSC(=Nc1ccccc1Cl)NC(=O)c1ccc(Br)cc1`, for which the growth inhibition in experiment [1] was -9.65%; in experiment [2], 20.7%; in experiment [3], 5.7%; in experiment [4], 19.3%; in experiment [5], 7.8%; in experiment [6], -8.4%.
Take `COc1ccc(-c2oc3c(CC(=O)O)cccc3c(=O)c2OC)cc1`: the growth inhibition was -8.75% in experiment [1]; -15.3% in experiment [2]; -25.3% in experiment [3]; -14.4% in experiment [4]; -12.7% in experiment [5]; -12.3% in experiment [6].
On to `COc1ccc(/C(=C(/c2ccc(OC)cc2)C2CC2)C2CC2)cc1`, for which the growth inhibition in experiment [1] is -5.3%; in experiment [2] it was 7.25%; in experiment [3], 11%; in experiment [4], -14.8%; in experiment [5], 5.45%; in experiment [6] it was 10.6%.
Take `Cc1ccc(C(=O)/C=C/C(=O)c2ccc(C)cc2)cc1`: the growth inhibition in experiment [1] is 4.55%; in experiment [2], 29.9%; in experiment [3] it was 19.2%; in experiment [4], 19.9%; in experiment [5] it was 14.9%; in experiment [6], 3.8%.
As to `CCC(CC)C(=O)NCCNC(=O)C(CC)CC`, the growth inhibition is 5.45% in experiment [1]; -0.9% in experiment [2]; 14.2% in experiment [3]; -30.1% in experiment [4]; -10.6% in experiment [5]; -17.2% in experiment [6].
Regarding `COC(OC)C(C)=O`, the growth inhibition was -13.1% in experiment [1]; -19.8% in experiment [2]; -18.9% in experiment [3]; -16.9% in experiment [4]; -15.5% in experiment [5]; 5.35% in experiment [6].
With `COc1ccc(C(=O)c2ccc(Br)s2)cc1`, the growth inhibition was 5.9% in experiment [1]; -6.65% in experiment [2]; 12.8% in experiment [3]; -14.4% in experiment [4]; 13.8% in experiment [5]; 33% in experiment [6].
With `Cc1cc2ccccc2c(N=Cc2cc(Br)cc(Br)c2O)c1C#N`, the growth inhibition is 59.8% in experiment [1]; 87.5% (active) in experiment [2]; 96.8% (active) in experiment [3]; 60.2% in experiment [4]; 83.8% (active) in experiment [5]; 97.8% (active) in experiment [6].
`O=C(Nc1ccc2c(c1)Cc1ccccc1-2)c1cccc2ccccc12`: the growth inhibition is -4.05% in experiment [1]; -20.8% in experiment [2]; 0.4% in experiment [3]; -47% in experiment [4]; 12.2% in experiment [5]; -5.2% in experiment [6].
In the case of `Nc1c(F)c(F)c(N=Nc2ccccc2)c(F)c1F`, the growth inhibition in experiment [1] is 5.2%; in experiment [2] it was 7.1%; in experiment [3], 3.8%; in experiment [4] it was 7.05%; in experiment [5] it was 24.4%; in experiment [6] it was -17.1%.
Consider `NC(=S)C(=S)N=Cc1c(O)c2ccccc2oc1=O`, for which the growth inhibition was 39.3% in experiment [1]; 29.9% in experiment [2]; 63.1% in experiment [3]; 18.9% in experiment [4]; 23.1% in experiment [5]; 40.5% in experiment [6].
Regarding `CS(=O)(=O)c1nc2[nH]cnc(=S)c2[nH]1`, the growth inhibition was 8% in experiment [1]; -8.2% in experiment [2]; -3.5% in experiment [3]; 10.9% in experiment [4]; 20.9% in experiment [5]; -7.1% in experiment [6].
Consider `O=C(O)CCC1=Nc2cccc3cccc(c23)NC1=O`, for which the growth inhibition was 36.2% in experiment [1]; 32.2% in experiment [2]; 7.75% in experiment [3]; -3.35% in experiment [4]; 12.9% in experiment [5]; 13.9% in experiment [6].
Turning to `C/C(=C/CC1=C(O)c2ccccc2C(=O)C1=O)CO`, the growth inhibition is 23% in experiment [1]; 32.9% in experiment [2]; 51.7% in experiment [3]; 32.8% in experiment [4]; 26% in experiment [5]; 33.8% in experiment [6].
Regarding `CC1(C)OC2OC3C(Br)C(=O)OC3C2O1` (stereo unspecified), the growth inhibition in experiment [1] was 14.8%; in experiment [2], -8.45%; in experiment [3] it was 24.7%; in experiment [4], 9.65%; in experiment [5] it was 24.1%; in experiment [6], 26.2%.
On to `CC(=O)Nc1snc(C)c1[N+](=O)[O-]`, for which the growth inhibition was -4.55% in experiment [1]; -0.1% in experiment [2]; 6.75% in experiment [3]; -8.2% in experiment [4]; -2.9% in experiment [5]; 0.55% in experiment [6].
In the case of `Brc1ccc2c(ccc3c2nnc2ncnn23)c1`, the growth inhibition in experiment [1] is 42.5%; in experiment [2], 22.4%; in experiment [3] it was 16.9%; in experiment [4] it was 10.7%; in experiment [5], -1.55%; in experiment [6], 42.2%.
Take `O=C(O)/C=C1\NC(=O)NC1=O`: the growth inhibition in experiment [1] is 16.1%; in experiment [2], -5.1%; in experiment [3] it was 11.8%; in experiment [4] it was 6.1%; in experiment [5], 5.75%; in experiment [6], 33%.
In the case of `O=S(=O)(O)c1ccc2c(ccc3ccccc32)c1`, the growth inhibition in experiment [1] was -18.4% and -3.8%; in experiment [2], -0.25% and -18.4%; in experiment [3], -2.9% and -14.2%; in experiment [4], -0.9% and 21.6%; in experiment [5] it was 1.35% and 28.1%; in experiment [6] it was 5.7% and -23.1%.
For the molecule `CC(C)COC(c1ccc2c(c1)OCO2)C(C)Br` (stereo unspecified), the growth inhibition in experiment [1] is 34.5%; in experiment [2], 39.5%; in experiment [3], 22.4%; in experiment [4], 0.3%; in experiment [5], 48.5%; in experiment [6], 58.5%.
